Experiment [1] deals with T1, Tyrosine-protein kinase Mer (Homo sapiens) (UniProt Q12866).
T1 sequence (whole entry): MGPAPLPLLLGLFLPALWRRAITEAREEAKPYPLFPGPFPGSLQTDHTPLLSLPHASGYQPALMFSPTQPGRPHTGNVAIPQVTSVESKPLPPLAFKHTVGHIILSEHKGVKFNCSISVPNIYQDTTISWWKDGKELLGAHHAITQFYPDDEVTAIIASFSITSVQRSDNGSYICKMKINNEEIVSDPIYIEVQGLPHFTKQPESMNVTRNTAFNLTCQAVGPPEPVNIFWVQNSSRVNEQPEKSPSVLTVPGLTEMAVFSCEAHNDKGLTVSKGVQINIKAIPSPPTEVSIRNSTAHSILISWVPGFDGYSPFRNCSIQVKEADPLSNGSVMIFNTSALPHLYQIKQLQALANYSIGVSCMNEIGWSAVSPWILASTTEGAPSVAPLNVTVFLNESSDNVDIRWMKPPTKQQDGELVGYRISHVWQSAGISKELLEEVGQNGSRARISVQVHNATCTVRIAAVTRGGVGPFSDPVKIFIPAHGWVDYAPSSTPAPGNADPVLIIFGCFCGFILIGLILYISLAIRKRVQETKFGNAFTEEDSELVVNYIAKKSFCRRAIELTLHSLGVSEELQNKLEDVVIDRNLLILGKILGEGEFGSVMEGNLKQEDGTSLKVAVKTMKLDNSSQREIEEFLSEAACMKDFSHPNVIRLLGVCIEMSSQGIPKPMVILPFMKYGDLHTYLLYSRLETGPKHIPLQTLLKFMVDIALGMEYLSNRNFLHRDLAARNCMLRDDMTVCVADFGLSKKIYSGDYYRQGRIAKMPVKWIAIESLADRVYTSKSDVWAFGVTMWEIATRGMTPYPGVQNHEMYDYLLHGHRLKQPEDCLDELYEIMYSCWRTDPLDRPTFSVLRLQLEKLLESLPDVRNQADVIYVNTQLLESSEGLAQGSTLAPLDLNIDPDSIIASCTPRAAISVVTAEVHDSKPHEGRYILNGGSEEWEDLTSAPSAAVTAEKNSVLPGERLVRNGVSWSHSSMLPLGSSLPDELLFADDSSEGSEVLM
The settings on record: at 1 µM.

In experiment [2] the target is T1, Tyrosine-protein kinase Mer (Homo sapiens). The settings on record: at 10 µM.
Experiment [3] concerns the target Hepatocyte growth factor receptor (Homo sapiens) (UniProt P08581). The settings on record: at 1 µM.
For experiment [4] the target is unchanged. The settings on record: at 10 µM.
Experiment [5] addresses MAP kinase-interacting serine/threonine-protein kinase 2 (Homo sapiens) (UniProt Q9HBH9). The settings on record: at 1 µM.
For experiment [6] the target is unchanged. Particulars: at 10 µM.
Experiment [7] concerns the target T2, Muscle, skeletal receptor tyrosine-protein kinase (Homo sapiens) (UniProt O15146).
T2 sequence (whole entry): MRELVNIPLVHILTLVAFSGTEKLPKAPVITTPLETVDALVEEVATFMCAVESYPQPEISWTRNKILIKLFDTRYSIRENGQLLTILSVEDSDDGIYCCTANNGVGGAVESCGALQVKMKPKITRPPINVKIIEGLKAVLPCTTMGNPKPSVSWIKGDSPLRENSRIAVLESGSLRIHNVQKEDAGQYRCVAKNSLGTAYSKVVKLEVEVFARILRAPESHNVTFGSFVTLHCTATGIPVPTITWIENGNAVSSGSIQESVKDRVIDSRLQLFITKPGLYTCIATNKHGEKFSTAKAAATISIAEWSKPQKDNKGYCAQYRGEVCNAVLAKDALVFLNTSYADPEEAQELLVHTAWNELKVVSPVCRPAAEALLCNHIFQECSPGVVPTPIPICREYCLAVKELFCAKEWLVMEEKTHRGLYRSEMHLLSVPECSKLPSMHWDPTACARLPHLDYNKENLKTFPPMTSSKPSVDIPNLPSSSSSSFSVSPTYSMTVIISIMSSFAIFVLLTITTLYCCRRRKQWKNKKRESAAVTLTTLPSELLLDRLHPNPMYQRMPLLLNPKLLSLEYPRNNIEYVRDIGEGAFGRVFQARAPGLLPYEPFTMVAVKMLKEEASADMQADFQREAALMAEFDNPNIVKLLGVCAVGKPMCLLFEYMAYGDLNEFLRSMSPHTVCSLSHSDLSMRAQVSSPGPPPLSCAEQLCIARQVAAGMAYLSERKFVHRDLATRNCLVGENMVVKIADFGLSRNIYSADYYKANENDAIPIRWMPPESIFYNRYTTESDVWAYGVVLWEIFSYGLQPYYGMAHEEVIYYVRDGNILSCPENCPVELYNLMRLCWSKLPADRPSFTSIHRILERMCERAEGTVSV
Particulars: at 1 µM.

Experiment [8] deals with T2, Muscle, skeletal receptor tyrosine-protein kinase (Homo sapiens). Particulars: at 10 µM.
The target in experiment [9] is T3, Serine/threonine-protein kinase Nek11 (Homo sapiens) (UniProt Q8NG66).
T3 sequence (whole entry): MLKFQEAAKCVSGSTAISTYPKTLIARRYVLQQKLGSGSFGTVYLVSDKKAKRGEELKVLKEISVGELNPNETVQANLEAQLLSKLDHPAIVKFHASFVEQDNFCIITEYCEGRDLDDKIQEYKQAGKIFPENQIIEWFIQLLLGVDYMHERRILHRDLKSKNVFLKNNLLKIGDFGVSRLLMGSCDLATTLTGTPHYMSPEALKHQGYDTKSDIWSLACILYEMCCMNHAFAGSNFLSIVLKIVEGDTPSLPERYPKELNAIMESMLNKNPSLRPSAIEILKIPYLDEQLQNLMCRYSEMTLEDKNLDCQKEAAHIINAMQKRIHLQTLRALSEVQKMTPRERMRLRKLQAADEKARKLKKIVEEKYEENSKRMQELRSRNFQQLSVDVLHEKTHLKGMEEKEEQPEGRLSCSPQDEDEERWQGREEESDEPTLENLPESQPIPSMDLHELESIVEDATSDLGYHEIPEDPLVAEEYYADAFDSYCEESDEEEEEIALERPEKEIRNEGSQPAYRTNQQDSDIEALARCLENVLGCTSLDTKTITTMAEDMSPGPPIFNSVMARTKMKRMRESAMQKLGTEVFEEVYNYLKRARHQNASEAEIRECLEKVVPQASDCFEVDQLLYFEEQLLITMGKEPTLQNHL
Particulars: at 1 µM.

Experiment [10] deals with T4, Serine/threonine-protein kinase Nek2 (Homo sapiens) (UniProt P51955).
T4 sequence (whole entry): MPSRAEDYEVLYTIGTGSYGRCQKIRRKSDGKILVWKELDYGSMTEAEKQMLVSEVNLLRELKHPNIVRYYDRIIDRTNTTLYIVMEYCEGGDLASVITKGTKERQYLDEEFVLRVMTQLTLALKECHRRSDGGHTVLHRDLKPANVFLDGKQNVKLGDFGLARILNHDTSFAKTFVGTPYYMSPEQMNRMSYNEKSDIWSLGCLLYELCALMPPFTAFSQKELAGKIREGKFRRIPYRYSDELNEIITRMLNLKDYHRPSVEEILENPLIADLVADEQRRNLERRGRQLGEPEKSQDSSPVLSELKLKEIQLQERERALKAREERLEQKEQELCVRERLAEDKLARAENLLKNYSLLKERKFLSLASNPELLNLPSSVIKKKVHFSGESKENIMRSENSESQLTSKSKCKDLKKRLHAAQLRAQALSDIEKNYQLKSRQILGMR
The settings on record: at 1 µM.

Experiment [11] has as its target T4, Serine/threonine-protein kinase Nek2 (Homo sapiens). Particulars: at 10 µM.
Experiment [12] addresses T5, Serine/threonine-protein kinase Nek3 (Homo sapiens) (UniProt P51956).
T5 sequence (whole entry): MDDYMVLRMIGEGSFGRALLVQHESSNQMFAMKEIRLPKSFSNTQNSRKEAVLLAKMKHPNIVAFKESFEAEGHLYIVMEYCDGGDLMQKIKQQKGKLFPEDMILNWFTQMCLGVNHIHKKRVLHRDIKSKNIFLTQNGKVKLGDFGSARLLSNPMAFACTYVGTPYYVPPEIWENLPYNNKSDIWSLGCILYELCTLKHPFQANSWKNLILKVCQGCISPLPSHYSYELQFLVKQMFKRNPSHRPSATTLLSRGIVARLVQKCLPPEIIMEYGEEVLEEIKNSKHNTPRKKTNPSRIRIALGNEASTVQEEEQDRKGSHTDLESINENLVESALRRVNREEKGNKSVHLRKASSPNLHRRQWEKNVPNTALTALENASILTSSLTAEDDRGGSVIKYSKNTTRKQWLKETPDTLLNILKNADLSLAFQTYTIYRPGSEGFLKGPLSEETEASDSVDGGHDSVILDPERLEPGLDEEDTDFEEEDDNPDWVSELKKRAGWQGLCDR
Particulars: at 1 µM.

Experiment [13] addresses T5, Serine/threonine-protein kinase Nek3 (Homo sapiens). The settings on record: at 10 µM.
In experiment [14] the target is Serine/threonine-protein kinase tousled-like 2 (Homo sapiens) (UniProt Q86UE8). The settings on record: at 1 µM.
Sequence of Serine/threonine-protein kinase tousled-like 2 (Homo sapiens) (Q86UE8 whole entry, looked up): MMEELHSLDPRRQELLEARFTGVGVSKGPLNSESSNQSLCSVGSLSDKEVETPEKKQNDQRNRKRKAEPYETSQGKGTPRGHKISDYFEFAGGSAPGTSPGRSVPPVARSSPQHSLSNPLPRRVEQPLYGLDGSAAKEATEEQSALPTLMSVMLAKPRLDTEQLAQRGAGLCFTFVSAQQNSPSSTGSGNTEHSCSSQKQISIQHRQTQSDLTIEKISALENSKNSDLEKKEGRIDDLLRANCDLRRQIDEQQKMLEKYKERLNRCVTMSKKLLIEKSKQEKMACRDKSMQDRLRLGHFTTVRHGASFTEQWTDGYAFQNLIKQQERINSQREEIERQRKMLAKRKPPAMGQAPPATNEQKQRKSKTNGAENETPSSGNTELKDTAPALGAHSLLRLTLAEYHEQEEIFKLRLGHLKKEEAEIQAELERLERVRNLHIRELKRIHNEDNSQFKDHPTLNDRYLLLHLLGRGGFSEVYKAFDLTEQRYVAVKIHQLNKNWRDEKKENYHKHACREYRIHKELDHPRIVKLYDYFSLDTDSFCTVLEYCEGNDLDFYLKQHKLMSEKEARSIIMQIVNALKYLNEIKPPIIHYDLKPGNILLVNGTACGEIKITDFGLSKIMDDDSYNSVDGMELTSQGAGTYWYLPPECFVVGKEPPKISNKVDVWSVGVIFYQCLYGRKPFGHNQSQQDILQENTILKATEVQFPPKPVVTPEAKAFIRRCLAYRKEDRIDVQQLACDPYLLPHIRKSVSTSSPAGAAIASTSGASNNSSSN
For experiment [15] the target is unchanged. Particulars: at 10 µM.
For experiment [16], the target named is T6, Testis-specific serine/threonine-protein kinase 1 (Homo sapiens) (UniProt Q9BXA7).
T6 sequence (whole entry): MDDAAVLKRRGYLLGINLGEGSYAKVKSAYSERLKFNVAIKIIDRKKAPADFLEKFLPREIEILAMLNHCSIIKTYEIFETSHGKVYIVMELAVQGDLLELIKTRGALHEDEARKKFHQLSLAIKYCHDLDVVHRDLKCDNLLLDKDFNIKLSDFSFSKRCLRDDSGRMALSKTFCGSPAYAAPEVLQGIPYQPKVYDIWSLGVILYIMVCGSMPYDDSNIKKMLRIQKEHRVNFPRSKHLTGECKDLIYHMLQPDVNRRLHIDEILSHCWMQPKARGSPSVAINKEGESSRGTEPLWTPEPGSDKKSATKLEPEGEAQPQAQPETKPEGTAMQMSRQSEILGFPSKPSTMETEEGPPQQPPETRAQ
Particulars: at 1 µM.

Experiment [17] has as its target T6, Testis-specific serine/threonine-protein kinase 1 (Homo sapiens). The settings on record: at 10 µM.
The target of experiment [18] is T7, Testis-specific serine/threonine-protein kinase 2 (Homo sapiens) (UniProt Q96PF2).
T7 sequence (whole entry): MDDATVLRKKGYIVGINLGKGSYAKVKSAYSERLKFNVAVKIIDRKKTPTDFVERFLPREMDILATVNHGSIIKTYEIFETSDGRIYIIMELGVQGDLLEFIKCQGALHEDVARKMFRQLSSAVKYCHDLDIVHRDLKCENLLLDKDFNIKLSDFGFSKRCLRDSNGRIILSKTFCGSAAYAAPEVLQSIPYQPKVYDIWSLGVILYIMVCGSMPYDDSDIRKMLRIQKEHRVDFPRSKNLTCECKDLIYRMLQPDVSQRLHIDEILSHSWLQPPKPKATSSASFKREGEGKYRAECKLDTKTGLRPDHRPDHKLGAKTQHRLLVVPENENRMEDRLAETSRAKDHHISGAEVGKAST
Particulars: at 1 µM.

Experiment [19] has as its target T7, Testis-specific serine/threonine-protein kinase 2 (Homo sapiens). Particulars: at 10 µM.
Experiment [20] concerns the target T3, Serine/threonine-protein kinase Nek11 (Homo sapiens). Particulars: at 10 µM.

Molecules are shown by their SMILES.

Sequence of MAP kinase-interacting serine/threonine-protein kinase 2 (Homo sapiens) (Q9HBH9 whole entry, looked up): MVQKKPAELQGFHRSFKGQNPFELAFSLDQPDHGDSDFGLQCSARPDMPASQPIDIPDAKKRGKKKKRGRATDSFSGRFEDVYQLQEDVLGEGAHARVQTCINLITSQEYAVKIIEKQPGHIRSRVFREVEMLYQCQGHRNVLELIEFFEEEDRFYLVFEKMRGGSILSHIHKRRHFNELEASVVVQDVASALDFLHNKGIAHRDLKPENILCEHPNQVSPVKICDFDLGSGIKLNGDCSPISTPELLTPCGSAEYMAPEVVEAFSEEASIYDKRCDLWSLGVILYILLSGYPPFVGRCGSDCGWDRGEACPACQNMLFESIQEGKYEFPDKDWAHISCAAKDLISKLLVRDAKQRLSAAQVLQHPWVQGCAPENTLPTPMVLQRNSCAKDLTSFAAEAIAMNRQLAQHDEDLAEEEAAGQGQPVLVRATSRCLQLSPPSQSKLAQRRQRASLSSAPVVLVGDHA
Sequence of Hepatocyte growth factor receptor (Homo sapiens) (P08581 whole entry): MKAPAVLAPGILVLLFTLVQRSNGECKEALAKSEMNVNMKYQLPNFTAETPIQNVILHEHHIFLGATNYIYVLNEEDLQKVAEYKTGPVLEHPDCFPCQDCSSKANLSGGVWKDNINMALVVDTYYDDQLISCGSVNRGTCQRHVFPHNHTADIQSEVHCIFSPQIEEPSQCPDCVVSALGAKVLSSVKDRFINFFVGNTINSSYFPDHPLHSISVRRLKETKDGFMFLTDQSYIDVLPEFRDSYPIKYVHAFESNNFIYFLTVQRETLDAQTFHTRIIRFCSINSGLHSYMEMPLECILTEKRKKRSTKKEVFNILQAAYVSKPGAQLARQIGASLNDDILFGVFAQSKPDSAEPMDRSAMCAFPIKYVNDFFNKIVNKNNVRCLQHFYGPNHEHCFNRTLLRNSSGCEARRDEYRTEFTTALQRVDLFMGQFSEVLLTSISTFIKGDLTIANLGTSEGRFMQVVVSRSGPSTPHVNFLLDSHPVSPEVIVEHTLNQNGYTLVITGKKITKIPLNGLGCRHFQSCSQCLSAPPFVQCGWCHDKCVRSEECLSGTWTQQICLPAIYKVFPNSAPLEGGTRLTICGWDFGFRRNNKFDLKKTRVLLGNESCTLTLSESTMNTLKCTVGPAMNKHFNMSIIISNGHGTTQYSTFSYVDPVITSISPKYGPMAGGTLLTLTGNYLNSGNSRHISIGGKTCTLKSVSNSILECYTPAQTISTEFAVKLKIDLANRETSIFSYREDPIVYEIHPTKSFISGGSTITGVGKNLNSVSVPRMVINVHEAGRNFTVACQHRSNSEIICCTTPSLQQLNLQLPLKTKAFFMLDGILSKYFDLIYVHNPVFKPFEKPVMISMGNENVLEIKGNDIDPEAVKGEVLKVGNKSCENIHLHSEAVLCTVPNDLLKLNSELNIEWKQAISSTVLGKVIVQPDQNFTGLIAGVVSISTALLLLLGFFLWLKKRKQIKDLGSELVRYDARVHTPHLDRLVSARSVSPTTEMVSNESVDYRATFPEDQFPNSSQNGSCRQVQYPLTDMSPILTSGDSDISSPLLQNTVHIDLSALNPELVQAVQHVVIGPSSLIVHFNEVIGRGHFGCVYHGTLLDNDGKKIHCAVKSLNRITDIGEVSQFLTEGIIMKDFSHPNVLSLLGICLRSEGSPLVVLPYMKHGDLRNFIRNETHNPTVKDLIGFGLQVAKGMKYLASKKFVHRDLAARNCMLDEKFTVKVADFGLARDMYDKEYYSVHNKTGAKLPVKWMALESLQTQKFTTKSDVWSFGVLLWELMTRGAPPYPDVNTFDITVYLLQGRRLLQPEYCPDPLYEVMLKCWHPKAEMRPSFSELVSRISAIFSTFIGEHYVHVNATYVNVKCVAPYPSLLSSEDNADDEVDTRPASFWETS

As for `C[S+]([O-])c1ccc(-c2nc(-c3ccc(F)cc3)c(-c3ccncc3)[nH]2)cc1` (stereo not given), the residual activity in experiment [1] amounted to 117%; in [2], 105%; in [3] it was 123%; in experiment [4], 68%; in experiment [5] it was 103%; in experiment [6] it was 87%. Further, the residual activity came out at 143% in experiment [7]; 95% in experiment [8]; 90% in experiment [9]; 114% in [10]; 118% in [11]; 104% in experiment [12]. In addition, the residual activity in experiment [13] was found to be 104%; in experiment [14], 113%; in [15], 109%; in [16], 106%; in experiment [17] it was 94%; in [18], 94%. For the same compound, in experiment [19], the residual activity came out at 100%.
For `c1ccc(-c2n[nH]cc2-c2ccnc3ccccc23)nc1`, the residual activity in experiment [18] was 96%.
The same measure, in the same setting: next, `Ic1cccc(CSc2nnc(-c3ccncc3)o2)c1`: 87%; `CC[n+]1c(/C=C/N(C)c2ccccc2)n(-c2ccccc2)c2ccc(-c3nc4ccccc4s3)cc21`: 104%.
As to `COC(=O)[C@@]1(O)C[C@H]2O[C@]1(C)n1c3ccccc3c3c4c(c5c6ccccc6n2c5c31)C(=O)NC4`, the residual activity in experiment [1] was determined as 2%; in experiment [2], 0%; in experiment [3] it was 6%; in experiment [4], 13%; in [5] it was 0%; in [6], 0%. In addition, the residual activity in experiment [7] was determined as 18%; in [8] it was 2%; in experiment [9], 34%; in experiment [20] it was 9%; in experiment [10], 75%; in experiment [11], 29%. For the same compound, the residual activity in experiment [12] was 65%; in experiment [13] it was 53%; in [14], 1%; in [15] it was 0%; in [16], -1%; in experiment [17], 0%. For the same compound, the residual activity in experiment [18] came out at 8%; in experiment [19], 0%.
Take `O=c1c2ccccc2[nH]c(=S)n1CCN1CCC(=C(c2ccc(F)cc2)c2ccc(F)cc2)CC1`: the residual activity in experiment [18] came to 96%.
With `O=C(NC(NC(=S)Nc1ccc(F)c([N+](=O)[O-])c1)C(Cl)(Cl)Cl)C(c1ccccc1)c1ccccc1` (stereo not given), the residual activity in [18] was determined as 102%.
As for `N#CC(C#N)=C(N)/C(C#N)=C/c1ccc(O)cc1`, the residual activity in experiment [18] was 85%.
The same measure, in the same setting: the value for `Cc1cncc2cccc(S(=O)(=O)N3CCCN(C(=O)CN)C[C@H]3C)c12` was 80%; that for `CSc1nc(-c2ccc(F)cc2)c(-c2ccnc(NC(C)c3ccccc3)c2)[nH]1` (stereo not given) was 98%.
Turning to `CC(=O)c1ccc(N2CCOCC2)cc1O`, in experiment [18], the residual activity turned out to be 89%.
Take `N#C/C(=C(\N)Sc1ccc(N)cc1)c1ccccc1C(F)(F)F`: in [18], the residual activity stood at 62%.
For `CC(C)c1nn(-c2c(Cl)cccc2Cl)c2nc(Cc3ccc(OCCO)cc3)[nH]c(=O)c12`, the residual activity in experiment [18] came to 93%.

Broadly, the residual activity is the signal under treatment as a percentage of the control signal.

For the origin of these results see ChEMBL document CHEMBL2218924, “A broad activity screen in support of a chemogenomic map for kinase signalling research and drug discovery” (Biochem J, 2013).
